These results are taken from article PMC4336329 (PLoS ONE, 2015).

The whole screen tested about 310,000 compounds, of which about 2,200 (0.71%) showed an effect of 50% or more. Effects have a minus sign here. Only a selection was taken, and strong results are over-represented in it overall.

This assay deals with human ether-à-go-go-related gene (hERG) potassium channel (human, UniProt Q12809). The experiment in a line: primary screen, population patch clamp on CHO cells stably expressing hERG; higher = less effect of the substance.
Sequence of human ether-à-go-go-related gene (hERG) potassium channel (Q12809 whole entry, looked up): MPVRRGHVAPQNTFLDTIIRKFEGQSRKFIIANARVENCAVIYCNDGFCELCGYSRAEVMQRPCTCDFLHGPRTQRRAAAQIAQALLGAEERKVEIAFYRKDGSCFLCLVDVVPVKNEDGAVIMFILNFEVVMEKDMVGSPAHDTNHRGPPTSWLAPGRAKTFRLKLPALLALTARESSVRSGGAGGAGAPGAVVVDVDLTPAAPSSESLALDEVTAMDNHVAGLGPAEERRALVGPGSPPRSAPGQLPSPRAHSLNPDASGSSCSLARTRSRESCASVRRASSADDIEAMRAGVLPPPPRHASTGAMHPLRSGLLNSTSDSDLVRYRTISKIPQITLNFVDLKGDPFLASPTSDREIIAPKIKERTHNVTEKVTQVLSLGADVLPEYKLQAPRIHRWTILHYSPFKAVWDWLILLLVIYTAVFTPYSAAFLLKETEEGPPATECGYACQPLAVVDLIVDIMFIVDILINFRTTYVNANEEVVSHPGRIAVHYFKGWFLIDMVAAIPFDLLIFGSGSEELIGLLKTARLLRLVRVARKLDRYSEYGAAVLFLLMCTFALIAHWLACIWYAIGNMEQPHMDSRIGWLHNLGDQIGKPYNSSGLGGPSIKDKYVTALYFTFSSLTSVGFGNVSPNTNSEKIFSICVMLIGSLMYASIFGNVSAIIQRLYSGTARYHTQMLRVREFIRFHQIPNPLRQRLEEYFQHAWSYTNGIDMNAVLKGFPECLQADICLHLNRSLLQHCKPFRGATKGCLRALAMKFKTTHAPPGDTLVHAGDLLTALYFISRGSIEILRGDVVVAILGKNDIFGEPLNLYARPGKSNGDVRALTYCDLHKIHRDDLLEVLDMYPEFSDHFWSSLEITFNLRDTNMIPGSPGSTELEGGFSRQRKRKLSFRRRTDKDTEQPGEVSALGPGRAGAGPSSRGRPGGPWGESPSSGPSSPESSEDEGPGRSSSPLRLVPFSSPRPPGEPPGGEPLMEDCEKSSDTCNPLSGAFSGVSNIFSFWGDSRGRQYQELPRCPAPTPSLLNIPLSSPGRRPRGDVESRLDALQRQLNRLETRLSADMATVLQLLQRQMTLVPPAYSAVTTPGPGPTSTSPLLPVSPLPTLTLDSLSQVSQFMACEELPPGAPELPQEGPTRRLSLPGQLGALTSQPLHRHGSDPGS
Consider `NNC(=O)c1ccc(-c2ccccc2F)cc1`, for which the “hERG current change (%, negative = inhibition) at 1uM” value is given as 14.8%.
The result for `CCCN(CCC)CC(O)COc1ccccc1C(=O)Nc1ccccc1.Cl` (stereo not drawn) reads -35.8%; that for `COC(=O)C1=C(c2ccc(F)cc2OCc2ccccc2)C[C@@H]2CC[C@H]1N2C(=O)NCCNC(C)=O`, 16.4%; that for `COc1ccc(Cc2noc(CN3CCN(C4CCc5ccccc5C4)CC3)n2)cc1OC` (stereo not drawn), -32%.
The result for `NS(=O)(=O)c1ccc(NC(=O)CSc2nc(Nc3ccccc3)nc(N3CCOCC3)n2)cc1` reads 24.9%; that for `O=C(CNC(=S)N(CCCN1CCOCC1)Cc1cccs1)NCCCN1CCOCC1`, 16.3%.
The result for `CC1=CCC(C(=O)O)C(C(=O)Nc2cccnc2)C1` (stereo not drawn) reads 5.97%.
Take `CC(C)N(Cc1nc(-c2ccc(Cl)cc2)no1)C(=O)CN(C)S(=O)(=O)c1ccc(Cl)cc1`: the “hERG current change (%, negative = inhibition) at 1uM” value is recorded as -5.47%.
The result for `COCC(=O)N(Cc1cc2cc(C)ccc2[nH]c1=O)c1ccc(C)c(C)c1` reads 16.4%; that for `CC(C)Cc1cc(CN2CCCC(CO)(Cc3cccc(Cl)c3)C2)[nH]n1` (stereo not drawn), -14.7%; that for `COc1ccc(CCNC(=O)C2CCCN(Cc3nc(-c4ccccc4C)oc3C)C2)cc1OC` (stereo not drawn), -2.12%.
The result for `CCOC(=O)C(C)Oc1cccc2c(=O)n(CC(=O)N3CCCc4ccccc43)ccc12` (stereo not drawn) reads 15.8%.
Take `Brc1cccc(CNc2nc3ccccc3n2CCN2CCCCC2)c1`: the “hERG current change (%, negative = inhibition) at 1uM” value worked out at -0.507%.
To `COCCN1CCN(C(=O)C2CCC(=O)N(Cc3ccccc3F)C2)CC1` (stereo not drawn) belongs 9.05%; to `Cc1ccc2nc(CSc3nnc(-c4ccco4)o3)cc(=O)n2c1`, -54%.
As to `COc1ccc(CNC(=O)C2CCN(C(=O)c3cccc(Cl)c3)CC2)cc1`, the “hERG current change (%, negative = inhibition) at 1uM” value is -3.93%.
The result for `COc1ccc(Nc2nnc(Cc3ccncc3)c3ccccc23)c(OC)c1` reads -66.6%.
In the case of `Cc1ccc(CN2C(=O)CCC2C(=O)NCc2ccccc2Cl)cc1` (stereo not drawn), the “hERG current change (%, negative = inhibition) at 1uM” value worked out at 7.62%.
To `CC1CCN(CCc2nc3cc(NC(=O)COc4ccc(Cl)cc4)ccc3n2C)CC1` belongs -60.7%; to `Cc1cccc(NC(=O)c2c(F)c(F)c(F)c(F)c2F)c1`, -0.482%; to `COc1ccc(OCC(=O)Nc2c3c(nn2-c2ccccc2)CS(=O)(=O)C3)cc1`, 7.69%.
The result for `CCn1c(SCC(=O)Nc2nc(C)cs2)nnc1-c1ccoc1C` reads 10.4%; that for `Cc1ccccc1OCc1n(CC(=O)OC2CC(C)CCC2C(C)C)c2ccccc2[n+]1C.[Cl-]` (stereo not drawn), -1.86%; that for `CCOC(=O)c1oc2ccc(S(=O)(=O)Nc3ccc4c(c3)n(C)c(=O)n4C)cc2c1C`, 2.26%.
To `COc1ccc(CC(=O)Nc2ccc(OC(C)=O)cc2C(=O)O)cc1` belongs -3.47%.
For `COCCn1c(C)cc(C(=O)CSc2nc(C)c(C)c(C)n2)c1C`, the “hERG current change (%, negative = inhibition) at 1uM” value is 9.29%.
Regarding `CCOC(=O)c1c(CN(CC)CC)n(-c2ccccc2)c2ccc(O)cc12`, the “hERG current change (%, negative = inhibition) at 1uM” value is recorded as -45.6%.
Regarding `Fc1ccc2[nH]c3c(NCCN4CCOCC4)ncnc3c2c1`, the “hERG current change (%, negative = inhibition) at 1uM” value is 8.84%.
The result for `OCC1(Cc2ccccc2)CCN(CCCC2CCCC2)CC1` reads -79%.
The result for `COc1ccc(C2C(C(=O)Nc3cccnc3)=C(C)Nc3nc(-c4cccs4)nn32)cc1` (stereo not drawn) reads -2.21%; that for `Cc1ccc(C(=O)N/C(=C\c2ccc(Cl)cc2)C(=O)NCC2CCCO2)cc1` (stereo not drawn), -38.7%.
The result for `CCN(CC)CCCNC(=O)c1c(O)c2ccccc2n(Cc2ccccc2)c1=O.Cl` reads -12.3%; that for `COc1ccc(CN(CCN(C)C)c2ccccn2)cc1.O=C(O)/C=C\C(=O)O`, -0.0995%; that for `COc1ccc(O)c(CN2CCC(n3nccc3NC(=O)C3CCCC3)CC2)c1`, -28.4%.
For the molecule `Cc1cc(C)n(-c2nc(C)nc(NCc3ccccc3)n2)n1`, the “hERG current change (%, negative = inhibition) at 1uM” value is -61.6%.
As to `Fc1ccc(Cn2nnnc2C(c2cccs2)N2CCCCCC2)cc1` (stereo not drawn), the “hERG current change (%, negative = inhibition) at 1uM” value was found to be 0.84%.
To `CC(=O)Oc1cc2c(cc1Cl)C1(CC(c3ccccc3Cl)O2)CC(C)(C)NC(=S)N1` (stereo not drawn) belongs 4.5%; to `Cc1cccn2c(=O)c3cc(C#N)c(=NC(=O)c4ccncc4)n(CCCOC(C)C)c3nc12`, -89.7%.
To `N=c1c2c(ncn1CCCO)Oc1cc(O)ccc1C2c1ccccc1` (stereo not drawn) belongs 0.259%.
With `COc1cc(CNCCc2ccc(S(N)(=O)=O)cc2)ccc1OCc1ccc(Cl)cc1.Cl`, the “hERG current change (%, negative = inhibition) at 1uM” value is -1.77%.
The result for `COc1cc(Nc2c3c(nc4ccccc24)CCCC3)cc(OC)c1OC` reads -48.3%; that for `Cn1c(=O)[nH]c(=O)c2c1nc(SCCN1CCOCC1)n2CCCc1ccccc1`, -6.15%; that for `CC(C)Oc1ccc(CN2CCC(n3nccc3NC(=O)C3CC3)CC2)cc1`, -68.4%.
To `Cc1cc(=O)[nH]c(N/N=C/c2c(C)nn(-c3ccc(F)cc3)c2Cl)n1` belongs -3.02%; to `COc1ccccc1N1CCN(Cc2ccc(F)cc2)CC1`, 6.42%.
The result for `Cc1ccc(CCNC(=O)C2CCCN(S(=O)(=O)N3CC(C)CC(C)C3)C2)cc1` (stereo not drawn) reads 16.3%; that for `Cc1cc(Cl)ccc1OCCCC(=O)N1CCN(C(=O)c2ccco2)CC1`, -59.1%; that for `COc1ccc(C2c3ccc(O)cc3Oc3ncn(Cc4ccco4)c(=N)c32)cc1OC` (stereo not drawn), -75.9%.
Turning to `Cc1ccccc1C(=O)Nc1ccnn1C1CCN(CC2CC=CCC2)CC1` (stereo not drawn), the “hERG current change (%, negative = inhibition) at 1uM” value is -33.5%.
To `CCOC(=O)/C(C(C)=O)=C1\OC(=O)c2ccccc21` belongs 8.9%; to `COc1ccc(N(CC(=O)NCc2ccc(C)cc2)S(=O)(=O)c2c(C)[nH]c(=O)[nH]c2=O)cc1`, 16%.
